Most compounds without a hit are left out; they make up all but 3.5% or so of the library.
FBW7 activator – FBW7 E3 ligase activators, primary screen, biochemical, AlphaScreen, human. F-box/WD repeat-containing protein 7 (Homo sapiens), Q969H0. AID 1259310, 2017. AlphaScreen FBW7–phospho-cyclin E peptide binding, activator screen. 650,000 tested, 0.13% active. normalized activity (activation), % at 26.1 µM; in the data active = normalized activity above about 1.9%;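 note: purified mutant Fbw7 with reduced substrate affinity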
GPR151 ag – activators of human GPR151, primary screen, cell-based, PathHunter beta-arrestin, luminescence; AID 1508602, 2020; 650,000 tested, 1% active; activation, % at 11.2 µM; PathHunter beta-arrestin GPR151 cells; G-protein coupled receptor 151 (Homo sapiens), Q8TDV0; in the data active = activation above about 4.9%;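 note: 0% = median of compound wells and 100% = cells with positive control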
MITF primary – MITF inhibitors, primary screen, biochemical, AlphaScreen, human; Microphthalmia-associated transcription factor (Homo sapiens), O75030; AlphaScreen MITF homodimerization, bead proximity signal; inhibition, % at 2.6 µM; 650,000 tested, 0.91% active; in the data active = inhibition above about 50%;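 note: 0% = vehicle wells with protein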
Target sequence (O75030 whole entry, looked up): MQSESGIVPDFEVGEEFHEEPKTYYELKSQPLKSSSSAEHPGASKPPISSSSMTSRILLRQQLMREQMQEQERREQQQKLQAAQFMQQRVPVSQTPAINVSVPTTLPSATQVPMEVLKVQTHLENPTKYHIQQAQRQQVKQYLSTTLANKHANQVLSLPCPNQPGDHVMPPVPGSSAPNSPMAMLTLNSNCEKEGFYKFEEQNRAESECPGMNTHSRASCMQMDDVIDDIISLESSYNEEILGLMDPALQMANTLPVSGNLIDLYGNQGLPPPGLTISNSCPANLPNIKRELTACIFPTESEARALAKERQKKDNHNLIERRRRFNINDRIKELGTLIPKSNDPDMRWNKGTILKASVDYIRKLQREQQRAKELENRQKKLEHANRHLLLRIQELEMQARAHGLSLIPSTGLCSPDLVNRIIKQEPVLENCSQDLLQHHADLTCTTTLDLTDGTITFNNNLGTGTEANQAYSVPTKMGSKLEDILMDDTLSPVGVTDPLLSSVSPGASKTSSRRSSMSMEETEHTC
TEAD-YAP inh – TEAD-YAP interaction inhibition, primary screen, TEAD-YAP interaction inhibitor project, luminescence, HEK-TIYL cells; TEAD-Gal4/YAP UAS-luciferase luminescence; inhibition, % at 9.12 µM; 640,000 tested, 1.4% active; AID 1259422, 2018; in the data active = inhibition above about 32%;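 note: 0% = median of test compound wells and 100% = reference inhibitor wells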
GPR151 conf act – GPR151 activators, triplicate retest, confirmation, cell-based, PathHunter beta-arrestin, luminescence; GPR151 PathHunter beta-arrestin cells, 90 min; % of EA-reagent control over plate median; AID 1508609, 2020; 6,700 tested, under 10 active; activation, % at 11.2 µM; shares compounds with GPR151 ag;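 active = mean percent activation across replicates above the confirmation screen cutoff of 4.91%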
GPR119 ag – GPR119 activators in beta-arrestin cells, counter-screen for GPR151 activator project, cell-based, PathHunter beta-arrestin, luminescence, triplicate. shares compounds with GPR151 ag. 90 min; 0 = compound-well median, 100 = enzyme-acceptor control. 6,700 tested, 0.3% active. activation, % at 11.2 µM. AID 1508611, 2020;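 active = mean percent activation in the counterscreen above 29.09%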;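 note: counterscreen on off-target GPR119 to flag nonselective hits from the GPR151 activator screen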
The depositor's hits bear a star; . = no result given; ! = a repeat was not active.

SMILES | FBW7 activator | GPR151 ag | MITF primary | TEAD-YAP inh | GPR151 conf act | GPR119 ag
CC1=C(C#N)c2nc(N)c(C#N)c(C)c2/C1=C\c1cccs1 | 0.0 | 5.4* | -1.9 | -6.6 | 0.8 | -0.7
COc1ccccc1-c1nnc(NC(=O)c2ccc([N+](=O)[O-])s2)o1 | 0.1 | 14.6* | 5.8 | 0.2 | 0.7 | 8.9
CCN(CC)C(=O)CSc1nc2c(sc(=S)n2-c2ccccc2C)c(=O)n1-c1ccc(F)cc1 | 0.2 | -0.1 | 7.3 | 2.2 | . | .
COc1ccc(CNC(=O)CCCn2cccc2)cc1 | -0.1 | 8.2* | 7.9 | -15.1 | 2.2 | 5.8
CC1(C)CC(NC(=O)c2ccncc2)C(C)(C)N1O (stereo not given) | 0.6 | 1.2 | 12.6 | -2.3 | . | .
CC(C)n1c(Nc2ccc3ncccc3c2)nc2c(NCCN3CCOCC3)ncnc21 | 0.0 | 6.4* | 14.1 | -4.5 | 0.4 | 0.0
CC(=O)Nc1c(C(=O)c2ccc(Oc3ccccc3)cc2)oc2ccccc12 | 0.1 | 7.4* | -13.1 | -0.9 | 1.6 | 6.6
COc1ccc(CN2CCSCC2)cc1OCc1ccccc1 | -0.4 | 0.2 | 15.4 | -2.3 | . | .
[Zn+2].c1ccc2c(c1)-c1nc-2nc2[n-]c(nc3nc(nc4[n-]c(n1)c1ccccc41)-c1ccccc1-3)c1ccccc21 | 0.8 | 10.9* | 1.6 | 8.8 | 0.5 | -2.8
O=C(Oc1ccccc1[N+](=O)[O-])c1ccc(F)cc1 | -0.1 | 5.9* | 8.9 | 5.9 | 1.2 | -12.3
CC12C=CC(CO)(O1)C1C(=O)N(c3ccc([N+](=O)[O-])cc3)C(=O)C12 (stereo not given) | 0.1 | 0.4 | -2.7 | -10.6 | . | .
C=CCSc1nc2sc3c(c2c(=O)n1CCc1ccccc1)CCC3 | 0.0 | -1.0 | 6.9 | 4.4 | . | .
Cc1[nH][nH]c(=O)c1C(c1ccc(-c2cccc([N+](=O)[O-])c2)o1)c1c(C)[nH][nH]c1=O | -0.2 | 0.2 | 1.4 | -0.2 | . | .
COc1ccc(/C(O)=C2/C(=O)C(=O)N(CCN3CCOCC3)C2c2ccc(C(C)(C)C)cc2)cc1 (stereo not given) | -0.1 | 7.0* | 9.8 | 2.7 | -0.7 | -5.0
CC(=O)c1ccc(NC(=O)CSc2ccc(C)cc2)cc1 | 0.1 | 5.5* | 11.7 | -39.4 | 0.7 | 4.0
Cc1ccc2onc(CNC(=O)N3CCCCC3)c2c1 | 0.4 | 7.0* | 6.7 | -9.6 | 0.3 | 3.9
CNc1ccc(/C=C/C(=O)c2ccc(S(=O)(=O)NCc3ccco3)cc2)cc1[N+](=O)[O-] | -0.3 | 5.6* | -5.8 | -4.9 | -0.6 | -2.5
CSCC(=O)N1CCCC(CCC(=O)N(C)CCc2ccccn2)C1 (stereo not given) | 0.1 | 0.7 | 2.4 | 3.6 | . | .
Cc1cccc(-c2n[nH]c(=S)n2CC(=O)O)c1 | 0.1 | 7.2* | 7.3 | 2.9 | 0.3 | 3.2
C=Cc1ccc(Cn2c(C)c(CNCc3ccccc3Cl)c(C(=O)O)c2C)cc1 | -0.3 | -0.8 | 11.5 | -0.2 | . | .
COc1ccc2c(c1)OC[C@@H](Cc1ccc(OC)c(OC)c1)[C@@H]2O | -0.1 | 5.0*! | -13.2 | -3.4 | 0.4 | -0.6
O=C1c2ccccc2C(=O)N1OS(=O)(=O)c1ccc(Cl)cc1 | 0.6 | 16.6* | 13.8 | 2.1 | 0.4 | 3.5
Cc1cc(Cl)ccc1OC(C)C(=O)NCc1ccco1 (stereo not given) | -0.1 | 6.9* | 12.5 | 4.2 | 1.4 | 16.1
Fc1ccc(C2CC(c3ccc(Br)cc3)=NN2c2nc(-c3ccccc3)c3cc(Br)ccc3n2)cc1 (stereo not given) | 0.0 | 5.8* | -2.4 | 5.2 | 0.3 | 2.5
CC1CCN(S(=O)(=O)c2cccc(-c3nnc(-c4cccc([N+](=O)[O-])c4)o3)c2)CC1 | -0.1 | 5.6* | 0.1 | 6.2 | 1.2 | 3.0

Bioassay records deposited in PubChem by The Scripps Research Institute Molecular Screening Center.
